Reference: PMC4336329 (PLoS ONE, 2015)
Hit rate of the full screen: of about 310,000 compounds, about 14,000 (4.5%) showed an effect of 50% or more. Effects have a minus sign here. What follows is part of a selection rich in strong results, with near analogues and random picks from the rest.

Molecular target: human ether-à-go-go-related gene (hERG) potassium channel (human, UniProt Q12809)
Assay: primary screen, population patch clamp on CHO cells stably expressing hERG; higher = less effect of the substance
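Note: peak tail current of the secondary pulse compared with the same well before compound.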

human ether-à-go-go-related gene (hERG) potassium channel, sequence (Q12809 whole entry, looked up): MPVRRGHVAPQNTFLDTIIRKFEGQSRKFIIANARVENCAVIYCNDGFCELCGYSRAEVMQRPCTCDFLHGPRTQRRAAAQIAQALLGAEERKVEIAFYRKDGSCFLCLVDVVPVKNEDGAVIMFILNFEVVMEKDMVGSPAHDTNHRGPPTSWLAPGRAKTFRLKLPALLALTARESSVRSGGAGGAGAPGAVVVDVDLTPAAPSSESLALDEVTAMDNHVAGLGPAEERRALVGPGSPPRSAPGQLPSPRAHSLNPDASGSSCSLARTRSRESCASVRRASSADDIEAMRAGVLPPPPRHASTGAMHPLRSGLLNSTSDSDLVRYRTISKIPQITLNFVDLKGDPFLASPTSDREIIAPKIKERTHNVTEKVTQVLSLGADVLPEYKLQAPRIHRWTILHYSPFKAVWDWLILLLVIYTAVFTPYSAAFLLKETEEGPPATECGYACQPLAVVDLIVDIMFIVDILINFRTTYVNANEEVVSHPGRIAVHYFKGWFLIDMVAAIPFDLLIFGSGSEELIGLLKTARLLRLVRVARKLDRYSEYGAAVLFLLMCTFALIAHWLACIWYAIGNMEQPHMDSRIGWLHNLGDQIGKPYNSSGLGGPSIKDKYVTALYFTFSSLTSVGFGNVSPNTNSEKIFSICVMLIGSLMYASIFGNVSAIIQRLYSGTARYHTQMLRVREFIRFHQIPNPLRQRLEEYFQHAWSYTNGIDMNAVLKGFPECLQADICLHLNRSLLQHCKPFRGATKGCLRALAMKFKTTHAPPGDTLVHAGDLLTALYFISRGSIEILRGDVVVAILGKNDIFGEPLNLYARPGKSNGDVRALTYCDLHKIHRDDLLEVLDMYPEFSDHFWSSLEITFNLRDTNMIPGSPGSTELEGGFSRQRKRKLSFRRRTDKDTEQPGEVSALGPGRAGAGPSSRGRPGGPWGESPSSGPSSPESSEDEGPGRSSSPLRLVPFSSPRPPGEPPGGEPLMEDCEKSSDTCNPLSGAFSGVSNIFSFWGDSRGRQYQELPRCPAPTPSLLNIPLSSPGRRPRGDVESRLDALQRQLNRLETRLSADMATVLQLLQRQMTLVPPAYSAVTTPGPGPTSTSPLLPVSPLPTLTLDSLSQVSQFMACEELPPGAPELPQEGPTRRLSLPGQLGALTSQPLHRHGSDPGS

Structure (SMILES)	hERG current change (%, negative = inhibition) at 10uM [%]
CCCn1c(=N)n(CCOc2ccc(OC)cc2)c2ccccc21	-59.5
Cc1ccc(S(=O)(=O)N2CCC(C(=O)OCc3ccc([N+](=O)[O-])cc3)CC2)cc1	-69.8
COc1cccc(Nc2cc(C)nc3nc(C)nn23)c1	-12.8
O=C(CCc1nnc(CCCCc2ccccc2)o1)N1CCCCC1CCO (stereo not shown)	-1.73
CCOc1ccc(S(=O)(=O)N2CCC(C(=O)OC(C)C(=O)N3CCOCC3)CC2)cc1 (stereo not shown)	-25.2
CC1CCCCN1CCNC(=O)CCc1nnc2n(Cc3ccccc3)c(=O)c3ccccc3n12 (stereo not shown)	-51.6
CC(CN(C)Cc1ccccc1)OC(=O)c1ccc2c(c1)OCCO2.Cl (stereo not shown)	5.15
Nc1ccc(C(=O)OCC(=O)N2CCc3ccccc3C2)cc1[N+](=O)[O-]	-21.1
O=c1ccc(Cl)cn1Cc1ccccc1F	5.34
O=C(/C=C/c1cccc(F)c1)N1CCc2ccccc21	4.51
Cc1c(C(N)=O)sc(N)c1C(=O)OC(C)C	9.72
COc1ccc(CCNC(=O)c2cc(-c3ccncc3)nc3c(Cl)cccc23)cc1OC	-66.9
NC(=O)c1ccsc1NC(=O)c1cccs1	-13.6
COc1cc(O)c(C(CCN2CCCC2)c2cc(OC)c(OC)c(OC)c2)c(OC)c1 (stereo not shown)	-7.35
Cc1ccc(NC(=O)NCC2CCN(Cc3cccc(Cl)c3)CC2)c(Cl)c1	-59.8
Cc1cc(=O)oc2cc(OCC(=O)N3CCN(C(=O)C4COc5ccccc5O4)CC3)c(Cl)cc12 (stereo not shown)	-48
CCOC(=O)N1CCN(c2c(NCc3ccccc3OC)c(=O)c2=O)CC1	0.238
Cn1c(-c2cccc([N+](=O)[O-])c2)cnc1NCc1cccc([N+](=O)[O-])c1.O=C(O)C(=O)O	-77.8
Cc1cc(NC(=O)c2ccc(Cl)cc2)cc(C)c1OCC(=O)N1CCOCC1	-52.4
CCc1ccc(N(CC(=O)NC2CCCC2)S(=O)(=O)c2c(C)noc2C)cc1	-7.76
Cn1c(=O)cc(N2CCCCC2)[nH]c1=O	9.92
COc1cccc(CC2(CO)CCCN(Cc3sc(N4CCCC4)nc3Cl)C2)c1 (stereo not shown)	-27.2

Structure (SMILES)	hERG current change (%, negative = inhibition) at 10uM [%]
O=C1[C@H]2CC3CCC2(O3)[C@@H]2OCCCN12 (stereo partly shown)	4.02
CC(C)(CN1CCCC1)NS(=O)(=O)c1ccccc1.Cl	24.7
COc1ccc(-c2csc(NC(=O)c3c(OC)cccc3OC)n2)cc1	7.77
COc1ccccc1N1CCN(C(=O)c2c(-c3ccccc3Cl)noc2C)CC1	-51.2
Cc1cc(C(C)(C)C)ccc1OCCOCCN1CCCC1	-44.5
CCN(CCCNC(=O)C1CCC(=O)N1Cc1ccccc1Cl)c1cccc(C)c1 (stereo not shown)	-64.5
COc1ccc(-c2c(C)nn3c(N4CCCCCC4)cc(C)nc23)cc1OC	7.94
COCCN=C1N[C@@H](c2cccc(C(F)(F)F)c2)C(C(=O)OC)=C(C)N1Cc1ccccc1	-11.9
O=C(NC(=S)N(Cc1ccccc1)Cc1ccccc1)c1ccccc1F	18.5
O=C(NC1CCN(Cc2ccccc2)CC1)c1ccc2c(c1)OCCCO2	-37.1
COc1ccccc1NC(=O)N1CCN(c2ccnc3cc(Cl)ccc23)CC1	-80.5
CCOC(=O)C1(CCCc2ccccc2)CCN(C(=O)CCc2cnn(C)c2)CC1	-74.2
Cc1ccc(OCC(O)CN2CCN(CCO)CC2)c(C)c1.Cl (stereo not shown)	4.18
COc1cc(CNn2nnnc2N)ccc1OCc1c(Cl)cccc1Cl	-1.22
O=C(/C=C/c1ccco1)N/C(=C\c1ccccc1)C(=O)NCCc1nc2ccccc2[nH]1	-46.3
Br.CC(=O)Nc1ccc(-c2csc(N/N=C\c3ccncc3)n2)cc1	4.43
O=c1c2ccccc2nnn1CSc1nc2ccccc2c(=O)n1Cc1ccco1	-6.44
COc1ccc(C(c2nnnn2Cc2ccc(F)cc2)N2CCN(c3ccccc3)CC2)cc1 (stereo not shown)	-4.37
Cc1sc2ncn(/N=C/c3ccco3)c(=O)c2c1C	-2.43
COC(=O)c1ccc(N2CCN(C)CC2)c(NC(=O)c2ccc(Br)o2)c1	-55.8
c1ccc(Cc2nn3c(-c4ccncc4)nnc3s2)cc1	-38.6
O=C(c1ccc(Cl)cc1)N1CCN(c2ncccn2)CC1	6.85

Structure (SMILES)	hERG current change (%, negative = inhibition) at 10uM [%]
CCc1nc(NCCC(C)C)c(C#N)c2c1CCCC2	23.4
COc1cccc(C(c2nnnn2Cc2ccc(F)cc2)N2CCC(C(N)=O)CC2)c1OC (stereo not shown)	-24.8
Cc1ccc(NC(NC(=O)OCCn2c([N+](=O)[O-])cnc2C)C(Cl)(Cl)Cl)cc1 (stereo not shown)	6.71
COc1ccccc1CNS(=O)(=O)c1c(C(=O)N2CCCCC2)c(C)n(C)c1C	5.51
CC(C)(C)c1ccc(C(=O)N2CCC3(CC2)NCCc2[nH]cnc23)cc1	-8.51
Cc1ccccc1C(=O)Nc1ccccc1NC(=O)c1ccccc1Br	25.4
CC(=O)c1c(C)oc2ccc(NS(=O)(=O)c3ccc(F)cc3C)cc12	-13.8
Cc1ccc(N2CC(C(=O)N3CCC4(CC3)CC(=O)c3ccccc3O4)CC2=O)cc1 (stereo not shown)	-71.6
Cc1noc(C)c1COc1ccc(C(=O)Nc2ncccc2O)cc1	11.5
CN(C)C(=O)CCC(=O)N1CCCC(C(=O)c2ccc3c4c(cccc24)CC3)C1 (stereo not shown)	-20.2
Cc1ccc(-n2ncc3c2CC(C)(C)CC3NC(=O)CCN2CCCCC2=O)cc1 (stereo not shown)	3.16
CC1CCN(c2ccc3nnc(CCC(=O)N4CCN(c5ccc(F)cc5)CC4)n3n2)CC1	-66.2
COc1ccc(CCN2CC(C(=O)NCCCn3nc(C)cc3C)CCC2=O)cc1 (stereo not shown)	-23.3
CCC1CCCCN1CCCNC(=O)c1cn(C)c2ccc(S(=O)(=O)N(C)C3CCCCC3)cc2c1=O (stereo not shown)	-62.8
COc1ccc(OC)c(NS(=O)(=O)c2ccc(-c3coc(C)n3)cc2)c1	0.503
Cc1ccc(C)c(N2CCN(S(=O)(=O)c3csc(C(N)=O)c3)CC2)c1	-8.27
CCCN(CCC)CCNC(=O)c1cc2c(-c3ccccc3F)nn(C)c2s1	-47.2
O=c1c[n+]([O-])c2ccccc2n1OCc1ccccn1	18.9
CCOc1ccc(CC(=O)NCC2(N3CCCCC3)CCCCC2)cc1	-17
Br.CCCCn1c(=N)n(CC(=O)O)c2ccccc21	22.4
